This is an account of results in the OligoGym collection.
Further: reference of the scale not given here.

The first assay addresses KBTBD12. The assay is described as follows: pooled miR-30 sensor sort-seq; sequence = guide strand. Particulars: shRNA.
For the sequence TTTAATAACACCGACACACTTT, the sensor-assay potency score (higher = more potent) came out at 0.48.
On to TTGTCTTGACCTACACAGCCAA, for which the sensor-assay potency score (higher = more potent) was -0.566.
TTCTTTGTTATGATTTACCCAT returned a sensor-assay potency score (higher = more potent) of -0.456.

In another assay the target is KCNAB2. Described as above. Particulars: shRNA.
With TATCTTGTGGAACAGCTCCGGC, the sensor-assay potency score (higher = more potent) is -1.17.
Sequence ATGATCTCCATGGAGCTCCAGC returned a sensor-assay potency score (higher = more potent) of -1.53.
The sequence TTTCTCACGCTGGAACATGTGG came in with a sensor-assay potency score (higher = more potent) of -0.804.
TTCCTGTAGATCATCCCGGGGG displayed a sensor-assay potency score (higher = more potent) of -0.0548.
Consider TTGGTGGTGATGACGAGGCTGG, for which the sensor-assay potency score (higher = more potent) was -0.706.
TTTCAGACCTTCGATTATGTGC: the sensor-assay potency score (higher = more potent) is -0.469.
Same read-out and setting: then TAGACTTCTGCTGTATCGAAGA, with -0.756.
Sequence AATACTATCAATCTCGTGGATA gave a sensor-assay potency score (higher = more potent) of -1.21.
For TTCTGCTGTATCGAAGAGGTTG, the sensor-assay potency score (higher = more potent) was -0.594.
On to TTCGATTATGTGCTTCCTGGAC, for which the sensor-assay potency score (higher = more potent) is -0.692.
In turn, CAAAATACTATCAATCTCGTGG had a sensor-assay potency score (higher = more potent) of -0.486.
In turn, TGACAGTTTCGGAAGGACCTGT returned a sensor-assay potency score (higher = more potent) of 0.657.
